Experimental data published in PubChem BioAssay (NCATS).
Records with an inconclusive call do not appear. Active and inactive are the calls of the source. Unless noted, calls follow the shape of the dose curve; as a rule, active = well fitted inhibition curve with a large enough effect; inconclusive = small, poorly fitted or top-dose-only effect; inactive = flat fitted curve, though single readings scatter.

Key:
[1] = AP1 Signaling Pathway (AID 357; active = well fitted curve in either direction with a large enough effect, not every such curve was filed as active; also: % is scaled to controls: 0 for no effect and ±100 for the full control effect)
How it was run: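 ME-180 cells with beta-lactamase reporter under AP-1 response element, stimulated with EC50 EGF; compounds tested in titration series, 5 h at 37 °C. CCF4 substrate added 2.5 h at room temperature; 460/530 nm emission ratio gave %activity and AC50.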

[2] = biological target: Cytochrome P450 1A2 (Homo sapiens) (UniProt P05177); test: p450-cyp1a2 (AID 410; calls by dose curve; also: potency is read from the fitted curve at half-maximal effect;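 as to activity change, negative = inhibition: -100% = full effect of reference inhibitor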)
How it was run: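 O-Demethylation of luciferin 6' methyl ether by human CYP1A2 is monitored as luciferase luminescence. Substrate sits at Km (100uM); enzyme is 20nM. Values are scaled to 57 uM furafylline as maximal inhibition.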

[3] = NFAT Signaling Pathway (AID 444; active = well fitted curve in either direction with a large enough effect, not every such curve was filed as active;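 also: carbachol stimulus at about its EC50 of 1 µM final; % is scaled to controls: 0 for no effect and ±100 for the full control effect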); conditions: Jurkat NFAT-bla M1, carbachol, beta-lactamase ratio, 5 h; at 17.2 µM (top of the series) unless noted
How it was run: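 Read-out: CCF4 FRET ratio (460 nm/530 nm) after 1 h RT dye loading, used for %activity and AC50 from titration series. Cells: Jurkat NFAT-β-lactamase/M1 line, treated with compound plus 1 uM carbachol for 5 h, 37 °C.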

[4] = Stat Signaling Pathway (AID 446; active = well fitted curve in either direction with a large enough effect, not every such curve was filed as active;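 also: ME-180 cervical cancer cells given 40 pM IL-6 alongside compound; SIE-controlled beta-lactamase reporter measured as 460/530 nm FRET emission ratio; % is scaled to controls: 0 for no effect and ±100 for the full control effect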)
How it was run: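 Emission at 460 and 530 nm (excitation 405 nm) reports SIE-controlled beta-lactamase in ME-180 cells. Cells received compound with 40 pM IL-6 for 5 hrs at 37 C; data scaled between 300 pM IL-6 and 125 nM JAK-inhibitor controls.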

[5] = biological target: Glucocorticoid receptor (Homo sapiens) (UniProt P04150); test: GR-GFP Redistribution (AID 450;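 active = compounds whose dose series gives a full or clear partial fitted curve of increased nuclear translocation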; also: potency is read from the fitted curve at half-maximal effect); conditions: U2OS GR-GFP nuclear translocation, laser cytometry, 2 h
[6] = biological target: Glucocorticoid receptor (Homo sapiens) (UniProt P04150); test: GR-EFC Redistribution (AID 451; calls by dose curve; also: potency is read from the fitted curve at half-maximal effect); conditions: CHO-K1 GR-EFC translocation, beta-gal luminescence, 2 h
How it was run: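 Translocation of GR-ED fusion to nuclear EA restores b-gal, read by luminescence after 1 h room-temperature detection. Engineered CHO-K1 biosensor cells, 1,000/well, exposed 2 h at 37 C to titrations up to 46 uM final.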

[7] = biological target: Mitogen-activated protein kinase 10 (Mus musculus) (UniProt Q61831); test: JNK3 AlphaScreen Assay (AID 530; active = well fitted curve in either direction with a large enough effect, not every such curve was filed as active;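 also: kinase came from lysate of stimulated human HepG2 cells; signal reports phosphorylation of biotinylated GST-cJun 1-79 at Ser73 with 10 µM ATP; % is scaled to controls: 0 for no effect and ±100 for the full control effect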)
How it was run: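 qHTS titrations with 15 min compound pre-incubation before adding ATP (10 uM final). Read-out: AlphaScreen of Ser73-phosphorylated biotin-GST-cJun using HepG2 lysate JNK3 activated by IL-1β and TNFα.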

[8] = biological target: 3',5'-cyclic-AMP phosphodiesterase 4B (Homo sapiens) (UniProt Q07343); test: qHTS Assay for Inhibitors of PDE-IV (AID 607; active = well fitted activation curve with a large enough effect in the main read-out, with a control signal flat, not every such curve was filed as active; also: % of control where 0% means no effect)
How it was run: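 The readout is membrane depolarisation from a cAMP-sensing CNG channel, detected with a potential dye at ex 535/em 590. Cells were HEK293-derived (endogenous PDE-IV) at 1000 cells/well, titrated up to 22.9 uM final.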

[9] = qHTS Assay for Lipid Storage Modulators (AID 1519; calls by dose curve); conditions: Drosophila S3 cells, BODIPY lipid droplet/cell ratio, laser cytometry, cells loaded with oleic acid; for activity change, negative = inhibition: at 25.7 µM (top of the series)
How it was run: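 Cells seeded at 5,000 per well were treated with compounds over a concentration series and loaded with oleic acid (400 uM, as added). Lipid droplet fluorescence (488 nm excitation, 500-530 nm channel) was read by laser-scanning cytometry and normalized to 20 uM Triacsin C.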

[10] = biological target: Ubiquitin carboxyl-terminal hydrolase 1 (Homo sapiens) (UniProt O94782); test: Inhibitors of USP1/UAF1: Pilot qHTS (AID 504865);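 also: rhodamine fluorescence freed from ubiquitin-rhodamine substrate followed over time; top concentration of the series differs between compounds; % is scaled to controls: 0 for no effect and ±100 for the full control effect; nearly all actives have a fitted effect of over 35% in size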
How it was run: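 1nM USP1/UAF1 + cpd, 15 min RT; start w/ Ub-Rho 150nM final; kinetic FL 480/540 nm, 6 reads q60 s. Buffer 50mM HEPES pH 7.8, 0.5mM EDTA, 1mM TCEP, 0.01% Tween-20, 0.1 mg/ml BSA.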

[11] = qHTS profiling for inhibitors of Plasmodium falciparum proliferation (AID 504749);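 also: 0% = DMSO vehicle and full inhibition = artemisinin control; nearly all actives have a fitted effect of over 60% in size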; conditions: P. falciparum in erythrocytes, SYBR Green DNA, 72 h, at 12.8 µM (top of the series)
How it was run: (§1)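 SYBR Green fluorescence of parasite DNA, read after lysis and overnight dark incubation, measured growth over 72 h in erythrocyte culture at 0.3% parasitemia and 2.5% hematocrit. Data normalised to DMSO and 0.29 uM artemisinin, with plate-drift correction.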

C2A = test: as above; conditions: P. falciparum in erythrocytes, SYBR Green DNA, 72 h; series mostly up to 12.8 µM
How it was run: as §1

CP217 = test: as above; conditions: P. falciparum in erythrocytes, SYBR Green DNA, 72 h; series mostly up to 12.8 µM
How it was run: as §1

CP238 = test: as above; conditions: P. falciparum in erythrocytes, SYBR Green DNA, 72 h; series mostly up to 12.8 µM
How it was run: as §1

CP250 = test: as above; conditions: P. falciparum in erythrocytes, SYBR Green DNA, 72 h; series mostly up to 12.8 µM
How it was run: as §1

FAB9 = test: as above; conditions: P. falciparum in erythrocytes, SYBR Green DNA, 72 h; series mostly up to 12.8 µM
How it was run: as §1

JCK = test: as above; conditions: P. falciparum in erythrocytes, SYBR Green DNA, 72 h; series mostly up to 12.8 µM
How it was run: as §1

SC27B = test: as above; conditions: P. falciparum in erythrocytes, SYBR Green DNA, 72 h; series mostly up to 12.8 µM
How it was run: as §1

[12] = biological target: Luciferin 4-monooxygenase (Photinus pyralis) (UniProt P08659); test: Biochemical firefly luciferase enzyme assay for NPC (AID 624030);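 also: purified P. pyralis luciferase at 10 nM with luciferin and ATP substrate; 0% = DMSO and -100% = full luciferase inhibition by PTC124 control; nearly all actives have a fitted effect of over 70% in size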
How it was run: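 Direct inhibition of firefly luciferase enzyme (10 nM final, 50 mM Tris Acetate) assessed by luminescence within 5 minutes. Percent activity scaled between DMSO and PTC124 positive control, with concentration-effect curves classified by fit quality and response.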

CP256 = test: qHTS profiling for inhibitors of Plasmodium falciparum proliferation (AID 504749);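 also: 0% = DMSO vehicle and full inhibition = artemisinin control; nearly all actives have a fitted effect of over 60% in size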; conditions: P. falciparum in erythrocytes, SYBR Green DNA, 72 h; series mostly up to 12.8 µM
How it was run: as §1

[13] = measured here: cell count channel max response
[14] = measured here: lipid channel max response

Ubiquitin carboxyl-terminal hydrolase 1 (Homo sapiens), sequence (O94782 whole entry, looked up): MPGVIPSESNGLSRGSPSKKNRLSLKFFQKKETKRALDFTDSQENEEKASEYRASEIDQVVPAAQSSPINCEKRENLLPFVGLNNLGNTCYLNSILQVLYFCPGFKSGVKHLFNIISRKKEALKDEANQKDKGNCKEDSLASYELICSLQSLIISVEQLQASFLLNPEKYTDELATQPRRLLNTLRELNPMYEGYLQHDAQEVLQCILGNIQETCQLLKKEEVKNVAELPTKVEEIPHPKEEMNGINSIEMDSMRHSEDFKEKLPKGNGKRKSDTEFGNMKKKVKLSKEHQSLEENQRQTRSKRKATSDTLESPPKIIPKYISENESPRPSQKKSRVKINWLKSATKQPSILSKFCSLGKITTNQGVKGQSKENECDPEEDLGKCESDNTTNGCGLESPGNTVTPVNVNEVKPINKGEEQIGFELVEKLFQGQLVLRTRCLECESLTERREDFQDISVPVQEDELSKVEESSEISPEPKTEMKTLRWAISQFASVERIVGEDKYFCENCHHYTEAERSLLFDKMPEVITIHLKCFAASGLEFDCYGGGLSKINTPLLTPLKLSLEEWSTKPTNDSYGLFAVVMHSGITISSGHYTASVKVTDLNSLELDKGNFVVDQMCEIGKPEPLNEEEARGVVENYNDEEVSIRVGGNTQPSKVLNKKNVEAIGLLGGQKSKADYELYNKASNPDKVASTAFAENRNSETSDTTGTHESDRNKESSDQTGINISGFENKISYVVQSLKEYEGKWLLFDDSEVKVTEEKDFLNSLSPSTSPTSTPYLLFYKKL
Glucocorticoid receptor (Homo sapiens), sequence (P04150 whole entry, looked up, the tested form may be a part): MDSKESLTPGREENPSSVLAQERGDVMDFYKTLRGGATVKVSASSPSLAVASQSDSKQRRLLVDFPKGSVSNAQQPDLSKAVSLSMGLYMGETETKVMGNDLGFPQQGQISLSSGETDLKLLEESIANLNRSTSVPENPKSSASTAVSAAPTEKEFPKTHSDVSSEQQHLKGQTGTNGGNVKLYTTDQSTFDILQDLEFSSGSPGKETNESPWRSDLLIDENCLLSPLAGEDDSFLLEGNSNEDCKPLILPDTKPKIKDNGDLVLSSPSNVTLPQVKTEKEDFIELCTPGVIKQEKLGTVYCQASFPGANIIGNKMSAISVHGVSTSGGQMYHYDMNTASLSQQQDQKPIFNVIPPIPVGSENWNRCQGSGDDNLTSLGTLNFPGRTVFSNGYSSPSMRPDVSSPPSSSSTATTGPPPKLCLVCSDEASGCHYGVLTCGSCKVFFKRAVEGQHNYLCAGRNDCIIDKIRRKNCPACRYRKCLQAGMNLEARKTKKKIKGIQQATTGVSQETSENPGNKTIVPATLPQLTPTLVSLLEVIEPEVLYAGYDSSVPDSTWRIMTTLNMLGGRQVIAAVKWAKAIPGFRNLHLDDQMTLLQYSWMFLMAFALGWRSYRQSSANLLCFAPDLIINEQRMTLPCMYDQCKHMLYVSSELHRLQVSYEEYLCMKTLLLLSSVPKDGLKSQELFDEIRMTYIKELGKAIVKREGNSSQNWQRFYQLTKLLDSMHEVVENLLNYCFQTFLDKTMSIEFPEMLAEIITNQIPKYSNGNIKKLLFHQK
3',5'-cyclic-AMP phosphodiesterase 4B (Homo sapiens), sequence (Q07343 whole entry, looked up): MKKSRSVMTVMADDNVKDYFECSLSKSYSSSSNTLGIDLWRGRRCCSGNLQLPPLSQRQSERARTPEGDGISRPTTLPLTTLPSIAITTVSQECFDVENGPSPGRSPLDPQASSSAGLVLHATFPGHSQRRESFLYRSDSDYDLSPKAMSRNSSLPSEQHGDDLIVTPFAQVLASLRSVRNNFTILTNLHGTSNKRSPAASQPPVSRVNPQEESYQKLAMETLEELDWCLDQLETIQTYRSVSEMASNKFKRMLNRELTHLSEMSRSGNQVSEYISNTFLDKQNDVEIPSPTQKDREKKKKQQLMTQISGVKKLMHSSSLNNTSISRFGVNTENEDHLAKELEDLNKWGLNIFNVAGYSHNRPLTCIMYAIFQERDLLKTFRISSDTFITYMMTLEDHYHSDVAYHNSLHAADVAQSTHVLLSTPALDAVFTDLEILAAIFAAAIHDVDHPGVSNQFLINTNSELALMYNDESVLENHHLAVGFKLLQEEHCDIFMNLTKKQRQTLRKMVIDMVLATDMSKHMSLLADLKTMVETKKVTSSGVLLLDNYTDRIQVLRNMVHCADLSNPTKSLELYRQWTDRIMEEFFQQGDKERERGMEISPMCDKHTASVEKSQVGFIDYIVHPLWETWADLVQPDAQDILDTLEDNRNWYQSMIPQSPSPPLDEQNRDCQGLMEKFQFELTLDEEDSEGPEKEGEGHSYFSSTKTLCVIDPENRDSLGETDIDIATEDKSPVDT
Luciferin 4-monooxygenase (Photinus pyralis), sequence (P08659 whole entry, looked up): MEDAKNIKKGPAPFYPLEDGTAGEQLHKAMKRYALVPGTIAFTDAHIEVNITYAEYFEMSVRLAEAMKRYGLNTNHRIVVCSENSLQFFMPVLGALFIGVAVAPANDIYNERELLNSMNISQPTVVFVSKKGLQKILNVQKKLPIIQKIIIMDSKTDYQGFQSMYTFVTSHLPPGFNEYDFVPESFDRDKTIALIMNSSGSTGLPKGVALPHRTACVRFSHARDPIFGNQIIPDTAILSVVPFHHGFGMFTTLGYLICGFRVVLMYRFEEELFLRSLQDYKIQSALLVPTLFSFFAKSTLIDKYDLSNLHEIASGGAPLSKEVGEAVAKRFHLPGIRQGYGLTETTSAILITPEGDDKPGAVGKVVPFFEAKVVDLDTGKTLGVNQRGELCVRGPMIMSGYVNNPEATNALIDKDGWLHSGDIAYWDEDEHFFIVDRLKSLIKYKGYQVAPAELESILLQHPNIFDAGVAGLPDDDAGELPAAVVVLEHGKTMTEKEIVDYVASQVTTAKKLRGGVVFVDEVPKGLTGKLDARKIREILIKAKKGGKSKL
Cytochrome P450 1A2 (Homo sapiens), sequence (P05177 whole entry, looked up): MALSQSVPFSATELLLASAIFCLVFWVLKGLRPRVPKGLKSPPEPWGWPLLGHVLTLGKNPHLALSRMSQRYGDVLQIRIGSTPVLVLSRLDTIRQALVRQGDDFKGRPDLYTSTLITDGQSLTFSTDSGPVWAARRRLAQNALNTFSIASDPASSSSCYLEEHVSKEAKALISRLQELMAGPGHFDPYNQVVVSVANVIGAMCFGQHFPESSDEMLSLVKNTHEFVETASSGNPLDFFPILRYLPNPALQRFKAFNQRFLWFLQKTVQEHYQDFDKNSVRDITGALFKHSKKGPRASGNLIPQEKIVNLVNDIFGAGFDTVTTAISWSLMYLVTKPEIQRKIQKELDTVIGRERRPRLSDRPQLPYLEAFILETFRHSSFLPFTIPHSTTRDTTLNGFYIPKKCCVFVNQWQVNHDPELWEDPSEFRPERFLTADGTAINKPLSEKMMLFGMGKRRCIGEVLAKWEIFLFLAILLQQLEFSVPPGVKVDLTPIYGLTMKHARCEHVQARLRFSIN

C=CCOc1ccccc1OC[C@H](O)CNC(C)C
-12.4%: max response [9, 13]
inactive: outcome [1] | activity change, negative = inhibition [3] -9.75% | outcome [4] | Potency [5] > 20.6 µM | Potency [6] > 20.6 µM | Potency [7] | outcome [8] | activity change, negative = inhibition [9] 2.07% | Potency [10] | activity, negative = inhibition ([11]; parasite line A) -6.89% | activity, negative = inhibition ([11]; parasite line B) -26.4% | Potency (C2A) | Potency (CP217) | Potency (CP238) | Potency (CP250) | Potency (FAB9) | Potency (JCK) | Potency (SC27B)
active: Potency [2] 5.01 µM
-9.74%: max response [9, 14]

CC(C)(CS)C(=O)N1CCC[C@H]1C(=O)O
inactive: outcome [1] | Potency [2] | activity change, negative = inhibition [3] -3.44% | outcome [4] | Potency [5] > 20.6 µM | Potency [6] > 20.6 µM | Potency [7] | outcome [8] | activity change, negative = inhibition [9] 1% | Potency [10]
2.97%: max response [9, 13]
4.64%: max response [9, 14]

C[C@]1(OC(=O)/C=C\c2ccccc2)C[C@@H](O)[C@@]2(O)C=CO[C@@H](O[C@H]3O[C@@H](CO)[C@@H](O)[C@@H](O)[C@@H]3O)[C@H]21
-15.8%: max response [9, 13]
inactive: outcome [1] | Potency [2] | activity change, negative = inhibition [3] -11% | outcome [4] | Potency [5] > 20.6 µM | Potency [6] > 20.6 µM | Potency [7] | outcome [8] | activity change, negative = inhibition [9] -2.22% | Potency [10]
-17.4%: max response [9, 14]

CC[C@@H]1OC(=O)[C@H](C)[C@H](O[C@@H]2C[C@](C)(OC)[C@H](O)[C@H](C)O2)[C@H](C)[C@H](O[C@@H]2O[C@@H](C)C[C@@H](N(C)C)[C@@H]2O)[C@](C)(O)C[C@H](C)C(=NOCOCCOC)[C@H](C)[C@H](O)[C@]1(C)O
inactive: outcome [1] | Potency [2] | activity change, negative = inhibition [3] -1.03% | outcome [4] | Potency [5] > 20.6 µM | Potency [6] > 20.6 µM | Potency [7] | outcome [8] | activity change, negative = inhibition [9] 0.83% | Potency [12] | activity, negative = inhibition ([11]; parasite line B) -20.4% | Potency (C2A) | Potency (CP217) | Potency (CP238) | Potency (CP250) | Potency (FAB9) | Potency (JCK) | Potency (SC27B)
-2.35%: max response [9, 13]
-1.19%: max response [9, 14]

CN[C@@H]1[C@H](O[C@H]2[C@@H](O[C@@H]3[C@@H](O)[C@@H](O)[C@@H](N=C(N)N)[C@@H](O)[C@@H]3N=C(N)N)O[C@@H](C)[C@]2(O)CO)O[C@H](CO)[C@@H](O)[C@@H]1O
-12.5%: max response [9, 14]
-9.77%: max response [9, 13]
inactive: outcome [1] | Potency [2] | activity change, negative = inhibition [3] 1.68% | outcome [4] | Potency [5] > 20.6 µM | Potency [6] > 20.6 µM | Potency [7] | outcome [8] | activity change, negative = inhibition [9] -1.28% | Potency [10]

OC[C@@H](O)CN1CCN(c2ccccc2)CC1
-7.93%: max response [9, 14]
-9.92%: max response [9, 13]
inactive: outcome [1] | Potency [2] | activity change, negative = inhibition [3] 3.85% | outcome [4] | Potency [5] > 20.6 µM | Potency [6] > 20.6 µM | Potency [7] | outcome [8] | activity change, negative = inhibition [9] 0.251% | Potency [10]

C[C@H](N)CCCC(C)(C)O
inactive: outcome [1] | Potency [2] | activity change, negative = inhibition [3] -3.85% | outcome [4] | Potency [5] > 20.6 µM | Potency [6] > 20.6 µM | Potency [7] | outcome [8] | activity change, negative = inhibition [9] -0.344% | Potency [10]
0.317%: max response [9, 13]
0.936%: max response [9, 14]

CO[C@]1(NC(=O)C2SC(=C(C(N)=O)C(=O)O)S2)C(=O)N2C(C(=O)O)=C(CSc3nnnn3C)CS[C@H]21 (some centres not stated)
inactive: outcome [1] | Potency [2] | activity change, negative = inhibition [3] 13.4% | outcome [4] | Potency [5] > 20.6 µM | Potency [6] > 20.6 µM | Potency [7] | outcome [8] | activity change, negative = inhibition [9] 0.935% | Potency [12] | activity, negative = inhibition ([11]; parasite line A) -5.23% | activity, negative = inhibition ([11]; parasite line B) -0.327% | Potency (C2A) | Potency (CP217) | Potency (CP238) | Potency (CP250) | Potency (CP256) | Potency (FAB9) | Potency (JCK) | Potency (SC27B)
0.185%: max response [9, 13]
1.63%: max response [9, 14]

NS(=O)(=O)c1cc2c(cc1Cl)N[C@@H](CC1CCCC1)NS2(=O)=O
1.17%: max response [9, 13]
1.04%: max response [9, 14]
inactive: outcome [1] | Potency [2] | activity change, negative = inhibition [3] -6.75% | outcome [4] | Potency [5] > 20.6 µM | Potency [6] > 20.6 µM | outcome [8] | activity change, negative = inhibition [9] -0.977% | Potency [10] | Potency [12] | activity, negative = inhibition ([11]; parasite line A) -0.239% | activity, negative = inhibition ([11]; parasite line B) 5.35% | Potency (C2A) | Potency (CP217) | Potency (CP238) | Potency (CP250) | Potency (CP256) | Potency (FAB9) | Potency (JCK) | Potency (SC27B)

CN(C)CCn1nnnc1SCC1=C(C(=O)O)N2C(=O)[C@@H](NC(=O)Cc3csc(N)n3)[C@@H]2SC1
-8.86%: max response [9, 14]
inactive: outcome [1] | Potency [2] | activity change, negative = inhibition [3] -2.63% | outcome [4] | Potency [5] > 20.6 µM | Potency [6] > 20.6 µM | Potency [7] | outcome [8] | activity change, negative = inhibition [9] -0.351% | Potency [10] | Potency [12] | activity, negative = inhibition ([11]; parasite line A) 0.61% | activity, negative = inhibition ([11]; parasite line B) 1.06% | Potency (C2A) | Potency (CP217) | Potency (CP238) | Potency (CP250) | Potency (CP256) | Potency (FAB9) | Potency (SC27B)
-8.06%: max response [9, 13]

Cc1c(O)c(=O)n(-c2ccccc2)n1C
19.1%: max response [9, 14]
20.7%: max response [9, 13]
inactive: outcome [1] | Potency [2] | activity change, negative = inhibition [3] -1.71% | outcome [4] | Potency [5] > 20.6 µM | Potency [6] > 20.6 µM | Potency [7] | outcome [8] | activity change, negative = inhibition [9] -0.744% | Potency [10]
